Pf growth 96h: inhibits malaria parasite growth, 96 h. P. falciparum luciferase reporter growth, 96 h. Potency, µM (series often up to 28.7 µM), without a hit: top-dose activity change, negative = inhibition, most hits filed as inhibitors. 320,000 tested, 6.9% active; active = well fitted inhibition curve with a large enough effect; inconclusive = small, poorly fitted or top-dose-only effect, or another doubt; inactive = no such curve, though single readings can be large or run the other way; note: potency is the fitted concentration of half-maximal effect; % is set by controls: 0 for no effect and ±100 for the full control effect
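Luminescence readout: decreased luciferase signal marks inhibited growth of reporter-expressing P. falciparum in infected red cells (2% hematocrit, 0.05% parasitemia final), exposed to compound two generations (96 h, 37 C, 5% CO2).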
CHX counter: counter-screen for Shiga toxin inhibitors: cycloheximide protein synthesis inhibition; cell reporter, cycloheximide protein synthesis inhibition counterscreen; max response, %; 300,000 tested, 12% active; in the data active = max response mostly above about 13%, no sharp cut-off; inactive = mostly below about 14%; note: read at 38.3 µM for the half of the compounds with a filed dose; 0% is about no effect
SARS PLP yeast: blocks SARS-CoV papain-like protease in a yeast assay | 330,000 tested, 0.19% active | S. cerevisiae expressing SARS-CoV PLpro, growth rescue | Potency, µM (series often up to 32.9 µM), for inactives: at the top dose activity, positive = growth rescue, usual class: activators | AID 485353; note: potency is the fitted concentration of half-maximal effect; 0% is about no effect; nearly all actives have a fitted effect of over 55% in size
Shiga inhibitor: blocks Shiga toxin action in Vero cells; Vero cells, Shiga toxin protein synthesis inhibition reporter; inhibition, % at 38.7 µM; 290,000 tested, 9.2% active; AID 2315; in the data active = inhibition mostly above about 28%, no sharp cut-off; inactive = mostly below about 43%; note: 0% is about no effect
NS1 inh: influenza NS1 inhibition; 270,000 tested, 0.4% active; Potency, µM (top dose mostly 46.1 µM), for inactives: top-dose activity, positive = more growth; note: potency is the fitted concentration of half-maximal effect; actives are rising curves; nearly all actives have a fitted effect of over 50% in size
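Growth recovery, yeast-based: influenza A NS1 expressed in S. cerevisiae causes slow growth, and suppressors are detected by OD600. The parent strain without NS1 is used as positive control.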
Pf growth 48h: P. falciparum growth inhibition at 48 hours (one generation). P. falciparum luciferase growth in erythrocytes, 48 h. Potency, µM (titrated, usually from 28.7 µM), inactives show at the highest dose activity change, negative = inhibition, usual class: inhibitors. 310,000 tested, 5.9% active. AID 504832; active = well fitted inhibition curve with a large enough effect; inconclusive = small, poorly fitted or top-dose-only effect, or another doubt; inactive = no such curve, though single readings can be large or run the other way; note: potency is the fitted concentration of half-maximal effect; % is set by controls: 0 for no effect and ±100 for the full control effect
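Firefly luciferase activity from engineered P. falciparum reports growth; inhibitors lower the luminescent signal. Cultures contained 2% hematocrit erythrocytes at 0.1% final parasitemia.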
* = called active by the depositor; i = inactive; ? = inconclusive; / = not tested or not shown; [ ] = remark or other dose. A selection: hits, their analogues and other compounds. The true share with any hit is near 21%. Unless noted, calls come from the whole dose curve.

SMILES	Pf growth 96h	CHX counter	SARS PLP yeast	Shiga inhibitor	NS1 inh	Pf growth 48h
CC12C=CC3(CN(Cc4ccccc4)C(=O)C3C1C(=O)NC1CC1)O2 (stereo not drawn)	-5%	3	3%	-24	?	?
O=C(OC(C(=O)Nc1ccc(Cl)cc1C(F)(F)F)c1ccccc1)C1=COCCO1 (stereo not drawn)	?	-4	-10%	-5	-4%	-3%
O=C(CO/N=C/c1ccc(OC(F)F)cc1)NC1CCCCCC1	1%	-2	-7%	-7	/	-21%
COc1ccccc1NC(=O)c1cc(=O)[nH]c2ccccc12	23%	2	-2%	/	5%	-16%
CC(=O)N(c1ccccc1)C(C)c1nc(C#N)c(C#N)nc1C (stereo not drawn)	?	-3	?	-6	-16%	?
CC1CCCCN1C(=O)CSc1nnc(-c2ccco2)o1 (stereo not drawn)	5.2µM*	37*	1%	108*	0%	123%
CC(=O)NC(Cc1ccccc1F)C(=O)NC1CCN(C(=O)Nc2ccc(C)cc2)CC1 (stereo not drawn)	1%	-5	-2%	29	0%	0%
CC(O)C(=O)N/N=C/c1cccc2ccccc12 (stereo not drawn)	20%	21	10%	3	-6%	?
COc1cc(Cc2nccc3cc(OC)c(OC)cc23)c(NC(C)=O)cc1OC	0%	1	5%	6	?	-19%
CCCCCCSc1ccc([C@H]2N[C@@](C)(C(=O)OC)[C@H]3C(=O)N(C)C(=O)[C@@H]23)cc1	?	/	-3%	/	/	15µM*
Cc1ccc(C(=O)OCC(=O)c2c[nH]c3ccccc23)cc1	174%	48*	-12%	81*	10%	90%
C/C=C/CSc1nc2c(c(=O)[nH]c(=O)n2C)n1Cc1ccc(C)cc1	?	3	-3%	-8	7%	13µM*
COc1cc(-c2nc3ccc(C)cn3c2NCc2ccccc2)ccc1SC1CCCCC1	4.7µM*	/	-9%	/	/	?
CCCC[C@]12Cc3cc(C#N)ccc3C(O1)c1c(cc(C)n(-c3ccccc3)c1=O)O2	?	1	-4%[6.58 µM]	i	23%	?
O=C(Nc1cccc(S(=O)(=O)N2CCOCC2)c1)C1=NN(c2ccccc2)C(=O)CC1	-23%	-5	1%	-15	-9%	?
CCOC(=O)c1sc2ncnc(NCc3ccco3)c2c1C	13%	4	-4%	-2	-89%	/
CCCCc1cc(=O)oc2c(C)c(OCc3nn[nH]n3)ccc12	-18%	1	0%	3	1%	6%
Cc1[nH]c2ccccc2c1/C=C/c1nc2ccccc2c(=O)[nH]1	?	53*	2%	84*	4%	?
Cc1ccc(C(C)C)c(OCC(O)CN2CCOCC2)c1 (stereo not drawn)	/	-3	-2%	13	-10%	19%
CS(=O)(=O)c1ccccc1-c1nc(-c2ccc(C(F)(F)F)cc2)no1	52%	21*	-5%	60*	-42%	-5%
COc1ccc(CN(C)CC(=O)Nc2ccccc2C(F)(F)F)c(OC)c1	62%	-3	-23%	7	4%	10%
O=C(c1nn(Cc2ccccc2)c(=O)c2ccccc12)N1CCN(C/C=C/c2ccccc2)CC1	7.4µM*	-4	5%	18	-5%	12µM*
O=C(COc1cccc(C(F)(F)F)c1)NCC(c1cccs1)N1CCOCC1 (stereo not drawn)	15µM*	/	13%	/	/	13µM*
Cc1nc(Nc2ccc(Cl)c(Cl)c2)sc1C(=O)Nc1ccccc1	?	25*	-84%	-28	3%	?
O=C(Cc1ccc(F)cc1)Oc1ccc(C(=S)N2CCCC2)cc1	-19%	-2	14%	15	-10%	-12%
CCN1CCN(c2ccc(NC(=O)COc3ccc([N+](=O)[O-])cc3)cc2)CC1	20%	-7	-8%	-8	-1%	?
CCCCNC(=S)N/N=C/c1cccc(OCC)c1O	1.5µM*	12	1%	30*	-8%	?
CC(=O)Nc1sc(N/N=C\c2ccc(O)cc2)nc1-c1cccs1	8%	27*	1%	68*	3%	18%
COc1cccc(NC(=O)Cn2cc(C(=O)c3ccc(C)cc3)c(=O)c3cc(OC)ccc32)c1	?	/	-11%	/	/	?

From PubChem
